Screening data from PubChem BioAssay.
Shown is part of a subset that was picked to be rich in hits.
HT1080-NT tox: qHTS for induction of synthetic lethality in tumor cells producing 2HG: qHTS for the HT-1080-NT fibrosarcoma cell line; HT-1080-NT fibrosarcoma viability, CellTiter-Glo ATP luminescence, 48 h; Potency, µM (titrated, usually from 46.1 µM), inactives show at the top dose activity, negative = less viability, hits mostly cytotoxic; actives 1.6% (n = 360,000);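 further: NT is the 2HG producing partner of a matched IDH1 knockdown line; potency means the concentration at half of the fitted maximal effect; 0% = DMSO-treated cells and -100% = media-only wells without cells; nearly all actives have a fitted effect of over 55% in size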
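Toxicity toward the 2HG-producing NT line was scored as %Activity, normalised to DMSO and no-cell wells, from CellTiter-Glo luminescence after 48 hours' treatment.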
TDP1 cell noCPT: qHTS for Inhibitors of human tyrosyl-DNA phosphodiesterase 1 (TDP1): qHTS in cells in absence of CPT; DT40 Tdp1-/- hTDP1 cells, no CPT, ATP luminescence, 48 h; Potency, µM (doses to about 46.2 µM), for the others: at the top dose activity change, negative = growth inhibition, most hits filed as inhibitors; actives 15% (n = 420,000); further: potency means the concentration at half of the fitted maximal effect; nearly all actives have a fitted effect of over 55% in size
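Cells were dispensed at 400 per well, compounds added by pin tool, plates incubated ≥48 hr at 37 °C, then CellTiter-Glo added for 30 min at room temperature before luminescence reading. Line: DT40 Tdp1-/- complemented with hTDP1; camptothecin omitted.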
DT40 TDP1 CPT: qHTS for Inhibitors of human tyrosyl-DNA phosphodiesterase 1 (TDP1): qHTS in cells in presence of CPT | AID 686979, 2013 | chicken DT40 Tdp1-/-;hTDP1 cells + 20 nM CPT, ATP luminescence, 48 h | actives 12% (n = 420,000) | Potency, µM (doses to about 46.2 µM), for the others: top-dose activity change, negative = growth inhibition, usual class: inhibitors; further: potency means the concentration at half of the fitted maximal effect; nearly all actives have a fitted effect of over 55% in size
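Chicken DT40 Tdp1-/- cells complemented with human TDP1, 400 cells/well, exposed to compounds plus 20 nM camptothecin for at least 48 h at 37 C; viability read as ATP content by CellTiter-Glo luminescence.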
IL-1B inflam inh: qHTS for Inhibitors of Inflammasome Signaling: IL-1-beta AlphaLISA Primary Screen. THP-1 LPS/ATP IL-1B secretion, AlphaLISA, 16 h; stronger effect = lower value. activity change, % at 57.5 µM. actives 4.7% (n = 360,000); in the data active means activity change below about -50%; inconclusive means mostly about -30% to -49%
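Secreted IL-1B measured by AlphaLISA bead assay after 16 h compound exposure of THP-1 cells; compounds (final up to 57.5 uM) added 1 h before LPS (250 ng/mL) and ATP (1.25 mM) stimulation; lower signal means less secretion.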
ALOX12 inh: Primary qHTS assay for inhibitors of human arachidonate 12S-lipoxygenase (ALOX12): Round 2 | actives 1.1% (n = 580,000) | Polyunsaturated fatty acid lipoxygenase ALOX12 (Homo sapiens), P18054 | Potency, µM (doses to about 108 µM), without a hit: at the highest dose activity change, negative = inhibition, most hits filed as inhibitors | purified 12hLO, xylenol orange hydroperoxide absorbance | AID 1671190, 2021; further: potency means the concentration at half of the fitted maximal effect
Target sequence (P18054 whole entry, looked up): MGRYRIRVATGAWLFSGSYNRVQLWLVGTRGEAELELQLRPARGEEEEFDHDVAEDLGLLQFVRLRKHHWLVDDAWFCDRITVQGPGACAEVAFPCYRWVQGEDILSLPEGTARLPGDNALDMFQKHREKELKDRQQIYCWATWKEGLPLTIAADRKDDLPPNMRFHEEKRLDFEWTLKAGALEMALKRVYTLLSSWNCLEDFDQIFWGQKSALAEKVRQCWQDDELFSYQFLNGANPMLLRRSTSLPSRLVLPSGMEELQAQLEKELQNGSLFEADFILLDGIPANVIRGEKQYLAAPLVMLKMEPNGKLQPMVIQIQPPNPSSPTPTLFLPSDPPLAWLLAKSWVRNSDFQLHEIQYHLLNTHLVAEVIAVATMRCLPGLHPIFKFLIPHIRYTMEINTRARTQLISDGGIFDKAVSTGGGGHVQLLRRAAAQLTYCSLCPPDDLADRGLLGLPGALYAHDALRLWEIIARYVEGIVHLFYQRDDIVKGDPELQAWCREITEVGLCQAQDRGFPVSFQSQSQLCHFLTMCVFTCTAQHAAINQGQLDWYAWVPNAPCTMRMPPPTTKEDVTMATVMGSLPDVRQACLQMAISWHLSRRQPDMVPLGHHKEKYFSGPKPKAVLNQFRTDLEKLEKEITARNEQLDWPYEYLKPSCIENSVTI
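Hydroperoxide product was detected by ferrous iron/xylenol orange as the 573 to 405 nm absorbance ratio. Arachidonic acid at 40 uM (final) was turned over for 30 min at room temperature by 150 nM human 12hLO, pH 7.0 Hepes buffer, after 15 min compound preincubation.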
HT1080 IDH1KD tx: qHTS for induction of synthetic lethality in tumor cells producing 2HG: qHTS for the HT-1080-IDH1KD cell line. HT-1080 IDH1 knockdown viability, ATP luminescence, 48 h. actives 2% (n = 360,000). Potency, µM (series often up to 46.1 µM), inactives show at the top dose activity, negative = toxicity, hits mostly cytotoxic;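 further: potency means the concentration at half of the fitted maximal effect; 0% = DMSO wells and -100% = cell-free medium wells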
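Luminescent ATP read-out (CellTiter-Glo, 10 min at room temperature) after 48 h compound exposure at 37 °C gave viability of IDH1-knockdown HT-1080 cells. Activity was normalised to DMSO and cell-free wells, then fitted as concentration-response curves.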
Active calls of the source: *; ? = inconclusive; . = not tested or not shown; [ ] = dose if it differs, or a comment. Unless noted, the call rests on the fitted dose curve; in most records, active means well fitted curve in the direction sought with a large enough effect; inconclusive means small, poorly fitted or top-dose-only effect, or another doubt; inactive means no such curve, though single readings can be large; an effect the other way counts as inactive or inconclusive. Unless noted, on the % scale 0 is the no-effect control and ±100 the full control effect.

SMILES | HT1080-NT tox | TDP1 cell noCPT | DT40 TDP1 CPT | IL-1B inflam inh | ALOX12 inh | HT1080 IDH1KD tx
N#CCn1nc2n(c1=O)CCN(C(=O)c1cccc3[nH]ccc13)CC2 | . | . | . | . | 11.7% | .
CC(=C\C(=O)O)/C(=C/c1ccc(C)o1)C(=O)O | 0.3% | 20.6µM* | 14.6µM* | 3.1 | -19.3% | -16.8%
O=C(CN(Cc1ccc2c(c1)OCO2)C1CCCC1)Nc1ccc2[nH]c(=O)[nH]c2c1 | . | . | . | . | -0.1% | .
COc1ccc2[nH]c3c(N4CCC(O)(c5cccc(C(F)(F)F)c5)CC4)ncnc3c2c1 | ? | 20.6µM* | 20.6µM* | -14.6 | -24.5%[57.4 µM] | 20.6µM*
O=C(Cc1ccc(Cl)cc1)Nc1ccc2oc(=O)ccc2c1 | 16.7% | -26.5% | -22.7% | ? | -27.1% | -17.0%
COc1ccc(N=C2C(=Nc3ccc(OC)cc3)N(c3ccc(OC)cc3)C(=S)N2C)cc1 | -18.9% | ? | ? | -12.6 | . | ?
CN(C/C=C/c1ccccc1)c1cc(C2CC(O)C2)nc(N)n1 (configuration not stated) | . | . | . | . | 8.0% | .
CCOC(=O)Nc1ccc2c(c1)N(CCCN(C)C)c1ccccc1CC2 | -24.5% | ? | 23.1µM* | -9.7 | -21.3% | -3.8%
O=c1c(O)c(-c2ccc3c(c2)OCO3)oc2ccccc12 | ? | ? | 18.4µM* | -0.8 | ? | ?
CCn1cc(C(=O)OCC(=O)c2cc(C)n(-c3ccccc3)c2C)c(=O)c2ccc(C)nc21 | -13.9% | ? | -21.9% | 11.4 | -17.0% | -11.5%
O=C(NCCc1nc2ccccc2[nH]1)/C(=C/c1ccco1)NC(=O)c1ccc(Br)cc1 | -14.2% | ? | 23.1µM* | 0.0 | 3.7% | -9.0%
O=C(NC1CCCCC1)C1CN(C(=O)c2ccc(Cl)s2)CC12CCOCC2 (configuration not stated) | . | . | . | . | -12.3% | .
Cc1cc(C)cc(NS(=O)(=O)c2ccc3c(c2)CCCN3C(=O)C2CCC2)c1 | . | 20.6µM* | 23.1µM* | . | 10.1% | .
CCC1=C(C(=O)OC)C(c2ccccc2)N2C(CC(=O)NCc3cccc(F)c3)=CSC2=N1 (configuration not stated) | . | . | . | . | -6.7% | .
O=C(CN1CCN(C(=O)c2ccc(OCc3cn4ccccc4n3)cc2)CC1)Nc1cccc(F)c1 | 7.31µM* | 14.6µM* | 23.1µM* | -18.3 | 4.1% | -13.9%
O=C(CSc1nc2c([nH]c3ccccc32)c(=O)n1-c1ccccc1)Nc1ccc2c(c1)OCO2 | . | 23.1µM* | ? | . | -29.4% | .
CC(C)(C)C1CCc2onc(C(=O)Nc3sc4c(c3C#N)CCCC4)c2C1 (configuration not stated) | . | -16.6% | -28.1% | . | ? | .
COc1cccc(CC(=O)Nc2ccc3c(c2)OC2(CCCC2)O3)c1 | -3.7% | ? | 18.4µM* | 0.0 | -1.4% | -0.1%
COc1ccc(CC2=C(O)c3ccccc3C(=O)C2=O)cc1 | ? | -9.5% | -18.8% | 14.1 | ? | ?
Cc1ccc(-c2nc3cccnc3s2)cc1NC(=O)C(C)C | . | -8.1% | -17.9% | . | -8.7% | .
CCOc1ccccc1Nc1ncnc2c1c(-c1ccccc1)cn2-c1ccc(OC)cc1 | . | ? | ? | . | -2.5% | .
COCCn1c(=O)n([C@H]2CCCN(C(=O)c3cnccn3)C2)c2ncccc21 | . | . | . | . | 29.4% | .
O=C(COC(=O)c1ccc(O)cc1O)NC12CC3CC(CC(C3)C1)C2 | 0.0% | ? | ? | 5.0 | ? | -1.6%
COc1ccc(NC(=O)N(Cc2ccc(C)cc2)Cc2ccccn2)c(OC)c1 | -1.6% | ? | 25.9µM* | 14.5 | -2.3% | -8.7%
COc1ccccc1NS(=O)(=O)c1cc(NC(=O)c2ccc(NC(C)=O)cc2)ccc1N1CCOCC1 | 2.3% | 5.8µM* | 2.31µM* | -1.8 | ? | 2.8%
SMILES | HT1080-NT tox | TDP1 cell noCPT | DT40 TDP1 CPT | IL-1B inflam inh | ALOX12 inh | HT1080 IDH1KD tx
Nc1c(-c2cccc(Cl)c2)cnn1-c1cccc(C(F)(F)F)c1 | ? | 16.4µM* | ? | -61.4* | ? | -28.3%
CC(=O)c1ccc(S(=O)(=O)NCC2CCN(C(=O)C(=O)c3cc4ccccc4o3)CC2)cc1 | . | . | . | . | -5.3% | .
CN(C)CC(C)(C)CNC(=O)c1cc2cc(Cl)ccc2[nH]1 | . | . | . | . | -2.2% | .
CCOc1ccccc1NC(=O)N(CC)Cc1cc(=O)[nH]c2c(C)cc(C)cc12 | . | . | . | . | -8.9% | .
Cc1cccc(C(C)C)c1NC(=O)Cn1nc(C(=O)O)c2ccccc2c1=O | . | . | . | . | 4.3% | .
Cc1ccc(C(=O)OCC(=O)c2ccco2)s1 | . | . | . | . | 31.6µM* | .
CCN(CCCNC(=O)c1cc2c(Cl)nc3ccccc3c2s1)Cc1ccccc1 | . | 23.1µM* | ? | . | ? | .
COc1ccc(C(=O)NCC(c2ccc(N(C)C)cc2)N2CCOCC2)cc1 (configuration not stated) | . | 10.3µM* | 7.31µM* | . | -4.9% | .
Cn1c(=O)c2c(nc(NCc3ccco3)n2Cc2ccccc2Cl)n(C)c1=O | -0.9% | 2.06µM* | 4.11µM* | -9.9 | -24.4% | 6.7%
O=[N+]([O-])c1ccc(SCCc2ccccn2)cc1 | -0.2% | -29.1% | -14.9% | -6.7 | ? | -18.5%
O=C1N[C@@H](Cc2ccccc2)COC(=O)[C@@H](Cc2ccc(F)cc2)CC/C=C/C[C@H]1CC(=O)N(CCO)Cc1ccccc1 | ? | 6.51µM* | ? | -21.4 | ? | ?
O=C(O)C(=Cc1ccnc2ccccc12)C(=O)O | 0.0% | -13.1% | -15.4% | -11.4 | ? | 0.5%
O=C(C1CCN(c2ncnc3c2nc2n3CCCCC2)CC1)N1CCN(c2ccc(F)cc2)CC1 | -0.6% | 11.6µM* | ? | -19.3 | ? | -6.9%
Cc1ccc(NC(=O)COc2ccc(Br)cc2CO)cc1S(=O)(=O)N1CCOCC1 | -4.3% | 18.4µM* | ? | -28.5 | 416.5% | -1.3%
O=C(c1cc(S(=O)(=O)N2CCOCC2)c(Cl)cc1Cl)N1CCCCC1 | 2.0% | -27.9% | -20.2% | 12.5 | 13.0% | 8.0%
Cc1ccc(/C=C2\C(=O)ON=C2c2ccccc2)o1 | 5.9% | 0.0% | -8.2% | 0.4 | ? | 8.6%
